Compound activity from PubChem.
Compounds with a hit are over-represented: about 10% of the library has one in this group of screens.
HP1b chromo inh: inhibitors of HP1-beta chromodomain binding to methylated histone tails; Potency, µM (top dose mostly 114 µM), actives largely listed as inhibitors; P83916; hit rate 0.56% among 390,000; AlphaScreen HP1-beta / biotin-H3K9me3 peptide binding; note: nearly all actives have a fitted effect of over 70% in size
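AlphaScreen: HP1-beta (50 nM) preformed 30 min with biotin-H3(1-18)K9me3 peptide (50 nM) in PBS pH 7.4, 0.01% Tween-20. Compound added for 30 min at RT, then streptavidin donor/nickel chelate acceptor beads (10 ug/mL) for 30 min.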
G9a block: G9a (human) methyltransferase inhibition. Q96KQ7. G9a H3K9 monomethylation, AlphaScreen, 2 h. Potency, µM (series often up to 102 µM), actives largely listed as inhibitors. hit rate 8.8% among 350,000. AID 504332; note: nearly all actives have a fitted effect of over 75% in size
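AlphaScreen read-out: biotin-H3K9 peptide (500 nM) methylation by 20 nM enzyme with 20 uM SAM, 2 h at room temperature after 15 min compound preincubation; anti-monomethyl H3K9 antibody plus donor/acceptor beads, 10 min dark.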
JMJD2A Tudor inh: JMJD2A Tudor domain (human) inhibition. hit rate 4.4% among 390,000. AlphaScreen JMJD2A-Tudor / H3K4me3 peptide binding. Potency, µM (highest dose often 114 µM), actives largely listed as inhibitors. O75164; note: nearly all actives have a fitted effect of over 50% in size
GLS inhibitor: glutaminase GLS (human) inhibition; O94925; GLS enzymatic activity, qHTS titration; Potency, µM (doses to about 45.5 µM), most hits filed as inhibitors; hit rate 0.21% among 410,000; AID 624170
Target sequence (O94925 whole entry, looked up): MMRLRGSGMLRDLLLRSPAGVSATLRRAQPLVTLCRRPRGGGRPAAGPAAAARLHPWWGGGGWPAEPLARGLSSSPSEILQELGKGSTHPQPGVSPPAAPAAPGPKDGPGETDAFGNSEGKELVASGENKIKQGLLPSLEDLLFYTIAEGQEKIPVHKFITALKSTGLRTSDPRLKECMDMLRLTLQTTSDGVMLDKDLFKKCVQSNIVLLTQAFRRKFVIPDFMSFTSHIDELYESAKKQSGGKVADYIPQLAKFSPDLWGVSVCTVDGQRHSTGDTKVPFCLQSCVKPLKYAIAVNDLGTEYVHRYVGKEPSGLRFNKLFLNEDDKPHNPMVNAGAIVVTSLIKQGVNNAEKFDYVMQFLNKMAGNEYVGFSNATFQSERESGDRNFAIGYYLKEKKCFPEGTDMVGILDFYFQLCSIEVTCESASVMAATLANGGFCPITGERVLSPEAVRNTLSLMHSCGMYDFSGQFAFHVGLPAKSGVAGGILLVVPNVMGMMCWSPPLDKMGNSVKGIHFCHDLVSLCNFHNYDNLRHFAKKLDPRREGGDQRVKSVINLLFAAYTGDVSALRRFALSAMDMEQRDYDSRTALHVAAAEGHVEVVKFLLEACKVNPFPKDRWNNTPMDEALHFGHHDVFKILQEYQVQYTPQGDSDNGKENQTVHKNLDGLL
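Two-point fluorescence kinetic (t0, 30 min RT) for hKGA; glutamate detected via glutamate oxidase–HRP–Amplex Red. Substrate: 1 mM L-glutamine solution; buffer 45 mM KH2PO4, pH 8.2.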
BAZ2B block: blocks human BAZ2B. Q9UIF8. AlphaScreen BAZ2B-H3K14Ac peptide displacement. Potency, µM (doses to about 114 µM), usual class: inhibitors. hit rate 4.4% among 360,000; note: nearly all actives have a fitted effect of over 60% in size
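AlphaScreen displacement of biotin-H3(5-23)K14Ac peptide (50 nM final) from BAZ2B (50 nM final) in PBS pH 7.4, 0.01% Tween-20; complex preformed 30 min RT, then compounds (top 110 uM) 30 min RT, beads 20 min dark.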
L3MBTL1 inh: blocks human L3MBTL1 | AlphaScreen L3MBTL1–H3K9me1 peptide binding | Q9Y468 | hit rate 0.66% among 230,000 | Potency, µM (doses to about 57.1 µM), actives largely listed as inhibitors | AID 485360; note: nearly all actives have a fitted effect of over 60% in size
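L3MBTL1 50 nM + b-AHA-H3(1-15)K9me1 75 nM, 30 min RT; compound added, 30 min RT; streptavidin donor/Ni-chelate acceptor beads 10 ug/mL each final, 30 min RT dark; AlphaScreen read.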
Numbers stand for hits; ! = not confirmed by another sample; [ ] = another dose, or the depositor's remark. Calls come from the whole dose curve; as a rule, active = well fitted curve in the direction sought with a large enough effect; inconclusive = small, poorly fitted or top-dose-only effect, or another doubt; inactive = no such curve, though single readings can be large; an effect the other way counts as inactive or inconclusive.

How did CN1C[C@H](C(=O)N[C@]2(C)O[C@@]3(O)[C@@H]4CCCN4C(=O)[C@H](Cc4ccccc4)N3C2=O)C=C2c3cccc4[nH]cc(c34)C[C@H]21 do in these assays?
G9a block: 13µM; GLS inhibitor: inactive

Results for c1ccc(CCNCc2cccs2)cc1 ?
HP1b chromo inh: inactive; G9a block: inactive; JMJD2A Tudor inh: inactive; GLS inhibitor: inactive; BAZ2B block: inactive; L3MBTL1 inh: inactive

What do the screens show for `COc1cc(/C=C2/C(=O)N(c3ccccc3)N=C2C)ccc1OS(=O)(=O)c1ccccc1`?
G9a block: 35µM; BAZ2B block: 28µM; L3MBTL1 inh: inconclusive

What do the screens show for `O=C1NC(=O)C(=Cc2ccc(Sc3ccccc3)o2)C(=O)N1`?
HP1b chromo inh: inactive; G9a block: inactive[12.7 µM]; JMJD2A Tudor inh: inconclusive; GLS inhibitor: inconclusive; BAZ2B block: inconclusive; L3MBTL1 inh: inactive

Results for O=C1Nc2ccccc2C1Cc1nc2ccccc2c(=O)n1-c1ccccc1 (stereo not drawn) ?
HP1b chromo inh: inactive; G9a block: inactive; JMJD2A Tudor inh: inactive[11.4 µM]; GLS inhibitor: inactive; BAZ2B block: 79.4µM

What do the screens show for `CC1(C)NCCN2C(=O)CSC21` (stereo not drawn)?
HP1b chromo inh: inactive; G9a block: 79.4µM; JMJD2A Tudor inh: inactive; GLS inhibitor: inactive; BAZ2B block: inactive

What do the screens show for `O=C(O)[C@@H]1CCN1`?
G9a block: inactive

How did CCOc1cc(C=C2C(=O)NC(=O)NC2=O)ccc1OCC(=O)N1CCOCC1 do in these assays?
HP1b chromo inh: inactive; G9a block: 8.9µM; JMJD2A Tudor inh: inactive; GLS inhibitor: inactive; BAZ2B block: inactive; L3MBTL1 inh: inactive

How did Cc1cc(/C=C2\C(=O)NC(=O)N(c3cccc(F)c3)C2=O)c(C)n1-c1ccc(C(=O)O)c(Cl)c1 do in these assays?
HP1b chromo inh: inactive; G9a block: 35.5µM; JMJD2A Tudor inh: inactive; GLS inhibitor: inconclusive; BAZ2B block: inconclusive; L3MBTL1 inh: inconclusive

What do the screens show for `CC1(C)C2CC=C(CN3CCC(O)CC3)C1C2` (stereo not drawn)?
HP1b chromo inh: inactive; G9a block: inconclusive; JMJD2A Tudor inh: 3.5µM; GLS inhibitor: inactive; BAZ2B block: inconclusive; L3MBTL1 inh: inactive[11.4 µM]

How did S=C(NCCc1ccccc1)NCCc1cnc[nH]1 do in these assays?
HP1b chromo inh: inactive; G9a block: inactive[0.501 µM]; JMJD2A Tudor inh: inactive; GLS inhibitor: inactive; BAZ2B block: inconclusive; L3MBTL1 inh: inactive[2.29 µM]

How did O=C(COC(=O)Cc1ccccc1)Nc1cc(S(=O)(=O)N2CCCCC2)ccc1Cl do in these assays?
HP1b chromo inh: inactive; G9a block: inactive; JMJD2A Tudor inh: inactive; GLS inhibitor: inactive; BAZ2B block: inactive; L3MBTL1 inh: inactive

How did N[C@@H](Cc1cc(Br)c(O)c(Br)c1)C(=O)O do in these assays?
G9a block: 35.5µM; BAZ2B block: inactive; L3MBTL1 inh: inconclusive

Results for CNC(C(=O)c1ccccc1)C(OC)c1ccc(C)cc1 (stereo not drawn) ?
HP1b chromo inh: inactive; G9a block: 45µM; JMJD2A Tudor inh: inactive; GLS inhibitor: inactive; BAZ2B block: inactive; L3MBTL1 inh: inactive

Results for Cc1ccccc1N1CCN(S(=O)(=O)c2nnc(NC(=O)c3ccc(Cl)cc3)s2)CC1 ?
HP1b chromo inh: inactive; G9a block: inconclusive; JMJD2A Tudor inh: inconclusive; GLS inhibitor: inactive; BAZ2B block: inconclusive

What do the screens show for `C#C[C@@]1(O)CC[C@@H]2[C@@H]3CCC4=CC(=O)CC[C@@]4(C)[C@H]3CC[C@]21C`?
G9a block: inactive[21.5 µM]

How did COc1ccc(Cc2c(O)[nH]c(=S)[nH]c2=O)cc1 do in these assays?
HP1b chromo inh: inactive; G9a block: 7.94µM; JMJD2A Tudor inh: inconclusive; GLS inhibitor: inconclusive; BAZ2B block: inactive; L3MBTL1 inh: inactive

Results for CC(N=Cc1c(O)[nH]c(=O)[nH]c1=O)c1ccccc1 (stereo not drawn) ?
HP1b chromo inh: inactive; G9a block: 5.6µM; JMJD2A Tudor inh: inactive; GLS inhibitor: inactive; BAZ2B block: inactive; L3MBTL1 inh: inactive

How did O=C(Nc1ccc2c(c1)OCO2)c1cccn(Cc2ccccc2)c1=O do in these assays?
HP1b chromo inh: inactive; G9a block: inactive; JMJD2A Tudor inh: inactive; GLS inhibitor: inactive; BAZ2B block: inactive

Results for COc1cccc(NC(=O)c2cccn(Cc3ccccc3C)c2=O)c1 ?
HP1b chromo inh: inactive; G9a block: inactive; JMJD2A Tudor inh: inactive; GLS inhibitor: inactive; BAZ2B block: inactive

How did Cc1[nH]c2ccc(OCc3ccccc3)cc2c1CCN do in these assays?
HP1b chromo inh: inconclusive; G9a block: 50.1µM; JMJD2A Tudor inh: inconclusive; GLS inhibitor: inactive; BAZ2B block: inconclusive; L3MBTL1 inh: inactive

What do the screens show for `CCOc1ccc(N2C(=O)NC(=O)/C(=C\c3ccc(N4CCCCC4)o3)C2=O)cc1`?
HP1b chromo inh: inactive; G9a block: 44.7µM; JMJD2A Tudor inh: inactive; GLS inhibitor: inactive; BAZ2B block: inactive; L3MBTL1 inh: inactive

How did Cc1cc(C)n(-c2nc3nonc3nc2Nc2cccc(C)c2C)n1 do in these assays?
HP1b chromo inh: inactive; G9a block: inactive; JMJD2A Tudor inh: inactive; GLS inhibitor: inactive; BAZ2B block: inactive; L3MBTL1 inh: inactive

How did COc1cc(CC(C)N)c(OC)cc1Br (stereo not drawn) do in these assays?
GLS inhibitor: inactive

Results for Cc1c(Cl)cccc1N1C(=O)NC(=O)/C(=C\c2cc(C)n(-c3cccc(C(=O)O)c3C)c2C)C1=O ?
HP1b chromo inh: inactive; JMJD2A Tudor inh: inactive; GLS inhibitor: inactive; BAZ2B block: inconclusive; L3MBTL1 inh: inactive

Results for NC(CCCCCP(=O)(O)O)C(=O)O (stereo not drawn) ?
G9a block: 5.97µM

What do the screens show for `CCN(CCCl)c1cc(CN(C)C)cc(NC(=O)c2ccc(C(=O)Nc3cc(CN(C)C)cc(N(CC)CCCl)c3)cc2)c1`?
HP1b chromo inh: 10µM; JMJD2A Tudor inh: 12.6µM; GLS inhibitor: inactive

What do the screens show for `O=C(c1ccncc1)N1CCC2(CC1)CN(Cc1ccccc1)C2`?
G9a block: inactive[12.7 µM]

What do the screens show for `Cc1cccc(-n2c(O)c(/C=N/NC(=O)c3ccncc3)c(=O)[nH]c2=O)c1`?
HP1b chromo inh: inactive; G9a block: inactive[12.7 µM]; JMJD2A Tudor inh: 79µM; GLS inhibitor: inactive; BAZ2B block: inconclusive; L3MBTL1 inh: inactive

Results for Cn1nc(-c2ccccc2)nc2c(=O)n(C)c(=O)nc1-2 ?
HP1b chromo inh: inactive; JMJD2A Tudor inh: inactive

How did O=C1C(Cc2cnc[nH]2)NC(=S)N1c1ccccc1 (stereo not drawn) do in these assays?
HP1b chromo inh: inactive; G9a block: 50.1µM; JMJD2A Tudor inh: inconclusive; GLS inhibitor: inactive; BAZ2B block: inactive

What do the screens show for `Cn1cccc1/C=C1\C(=O)NC(=O)N(Cc2ccco2)C1=O`?
HP1b chromo inh: 44.7µM; G9a block: inconclusive; JMJD2A Tudor inh: 56.2µM; GLS inhibitor: inconclusive; BAZ2B block: 56.2µM
